The text below walks through data of PubChem BioAssay AID588458 (Sanford-Burnham Center for Chemical Genomics, 2011).

Among all 360,000 compounds or so, about 3,000 (0.83%) were called active. Rule as the data show it: active = inhibition above about 50%; inactive = the rest. Shown is part of a subset that was picked to be rich in actives.

Sequence of DNA (cytosine-5)-methyltransferase 1 (Homo sapiens) (P26358 504-1616 limits assumed): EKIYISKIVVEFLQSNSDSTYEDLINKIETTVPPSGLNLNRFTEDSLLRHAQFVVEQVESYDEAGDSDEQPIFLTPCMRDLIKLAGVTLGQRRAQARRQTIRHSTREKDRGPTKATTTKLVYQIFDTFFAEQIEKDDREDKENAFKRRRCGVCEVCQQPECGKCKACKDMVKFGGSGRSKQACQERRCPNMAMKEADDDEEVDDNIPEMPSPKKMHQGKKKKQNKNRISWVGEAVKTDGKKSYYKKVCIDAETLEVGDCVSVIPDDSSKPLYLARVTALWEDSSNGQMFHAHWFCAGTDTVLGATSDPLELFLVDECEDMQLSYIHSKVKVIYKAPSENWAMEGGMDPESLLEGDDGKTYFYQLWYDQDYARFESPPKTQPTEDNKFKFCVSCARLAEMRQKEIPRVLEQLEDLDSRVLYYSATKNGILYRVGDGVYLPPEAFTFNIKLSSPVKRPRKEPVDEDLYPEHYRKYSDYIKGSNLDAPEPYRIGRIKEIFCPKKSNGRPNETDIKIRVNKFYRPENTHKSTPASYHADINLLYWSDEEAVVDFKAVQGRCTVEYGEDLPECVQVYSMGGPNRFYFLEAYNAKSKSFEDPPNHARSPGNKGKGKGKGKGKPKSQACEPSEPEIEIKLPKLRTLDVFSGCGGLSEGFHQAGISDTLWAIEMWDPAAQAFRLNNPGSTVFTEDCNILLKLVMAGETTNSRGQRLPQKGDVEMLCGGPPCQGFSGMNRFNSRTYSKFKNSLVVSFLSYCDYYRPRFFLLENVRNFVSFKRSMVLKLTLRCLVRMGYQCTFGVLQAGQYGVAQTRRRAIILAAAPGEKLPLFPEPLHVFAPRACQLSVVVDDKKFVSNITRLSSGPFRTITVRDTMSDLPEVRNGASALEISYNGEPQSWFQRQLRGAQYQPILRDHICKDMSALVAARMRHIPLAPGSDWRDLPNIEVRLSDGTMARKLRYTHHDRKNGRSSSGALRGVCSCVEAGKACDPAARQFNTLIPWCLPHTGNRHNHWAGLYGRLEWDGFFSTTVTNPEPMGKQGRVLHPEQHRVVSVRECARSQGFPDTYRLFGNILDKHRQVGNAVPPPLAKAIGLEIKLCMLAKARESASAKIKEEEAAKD

This experiment addresses DNA (cytosine-5)-methyltransferase 1 (Homo sapiens) (UniProt P26358). Briefly: human DNMT1 methyltransferase inhibitors, primary screen, biochemical, molecular beacon, fluorescence, HinP1I cleavage, uHTS (AID 588458). The note with it: at 10 µM, hits give high values.
Take `COc1cccc(N2CCN(C(=O)C3CCCN(S(=O)(=O)c4cnc[nH]4)C3)CC2)c1` (centres undefined): the inhibition (reported as % activation of signal) was -15.4% (inactive).

Consider `Cc1cnc(CN(C)C(=O)C2CCC(=O)N(CCc3cccc(F)c3)C2)[nH]1` (centres undefined), for which the inhibition (reported as % activation of signal) was 1.88% (inactive).

With `N#Cc1cccc(NC(=O)COC(=O)c2ccccc2C(=O)c2ccc(Cl)c([N+](=O)[O-])c2)c1`, the inhibition (reported as % activation of signal) is -3.9% (inactive).

For `CC1CCN(CCCNC(=O)CN2C(=O)CSc3ccc(S(=O)(=O)N4CCCCC4)cc32)CC1`, the inhibition (reported as % activation of signal) was 0.73% (inactive).

For `CC(C)Nc1nnc(SCC(=O)c2c[nH]c3ccccc23)s1`, the inhibition (reported as % activation of signal) was -9.78% (inactive).

Turning to `O=C(COc1ccc([N+](=O)[O-])cc1)Nc1ccc(N2CCCC2)cc1`, the inhibition (reported as % activation of signal) is 92.5% (active).

Take `O=C(CCC(=O)N1CCCC1)Nc1ccc([N+](=O)[O-])cc1`: the inhibition (reported as % activation of signal) was 0.7% (inactive).

For the compound `CC1C(=O)N(Cc2cn(CC3CCCCC3)nn2)CCS(=O)(=O)N1Cc1ccc(-c2cccc(N(C)C)c2)cc1` (centres undefined), the inhibition (reported as % activation of signal) was -9.42% (inactive).

As for `CC(C)(C)C1C/C(=C/c2ccco2)C(=O)/C(=C/c2ccco2)C1` (centres undefined), the inhibition (reported as % activation of signal) is 95.9% (active).

For the compound `CCOC(=O)C(NC(=O)CC(C)C)(Nc1sc2c(c1C(N)=O)CCCC2)C(F)(F)F` (centres undefined), the inhibition (reported as % activation of signal) is 85.2% (active).

For `COc1ccccc1NC(=O)C(CC(=O)O)Cc1cc(C)cc(C)c1` (centres undefined), the inhibition (reported as % activation of signal) was 7.02% (inactive).

Regarding `COc1ccc(Cc2cc(-c3ccc(F)cc3)n[nH]c2=O)cc1`, the inhibition (reported as % activation of signal) is -1.27% (inactive).

Consider `COc1ccc(N2C(=O)CNC2=S)cc1`, for which the inhibition (reported as % activation of signal) is 0.19% (inactive).

With `Cc1cc(C)c(-c2csc(NC(=O)CCCc3nc4ccccc4c(=O)[nH]3)n2)c(C)c1`, the inhibition (reported as % activation of signal) is -5% (inactive).

As for `Cc1cc(C(=O)N2CCCC2(C)C(=O)O)c(C)o1` (centres undefined), the inhibition (reported as % activation of signal) is 8.96% (inactive).

With `O=C(COc1ccccc1)Nc1ccc(F)cc1`, the inhibition (reported as % activation of signal) was 2.46% (inactive).

For the compound `O=C(COC(=O)/C=C/c1cn(-c2ccccc2)nc1-c1cccnc1)Nc1ccc(Cl)cc1Cl`, the inhibition (reported as % activation of signal) was 56% (active).

Consider `Cc1cccc(-c2cnc(C(O)c3cc(C)cc(C)c3)[nH]2)c1` (centres undefined), for which the inhibition (reported as % activation of signal) is 4.05% (inactive).

`O=C1CC(Cc2ccc(Cl)cc2)C(=O)N1c1cc(Cl)ccn1` (centres undefined): the inhibition (reported as % activation of signal) was 1.99% (inactive).

For the compound `O=C(c1ccc(CS(=O)Cc2ccccc2Cl)o1)N1CCN(c2ccccc2)CC1` (centres undefined), the inhibition (reported as % activation of signal) was 5.54% (inactive).

Turning to `O=C(NCCc1ccc(F)cc1)c1ccc(S(=O)(=O)N2CCCCC2)cc1`, the inhibition (reported as % activation of signal) was -2.12% (inactive).

As to `COc1ccccc1CCNC(=O)C1CCN(C(=O)/C=C/c2ccccc2)CC1`, the inhibition (reported as % activation of signal) is -0.55% (inactive).

As to `COc1ccc2sc(-c3ccc(S(C)(=O)=O)cc3)c(C#Cc3cncn3C)c2c1`, the inhibition (reported as % activation of signal) was -10.4% (inactive).

Consider `COc1cc(C(C)=O)ccc1OC(C)C(=O)Nc1ccc(S(=O)(=O)N2CCCC2)cc1` (centres undefined), for which the inhibition (reported as % activation of signal) is -3.33% (inactive).

As to `O=C(CCN1CCc2ccccc2C(O)(c2ccccc2)C1)c1ccc2c(c1)OCCO2` (centres undefined), the inhibition (reported as % activation of signal) was -2.82% (inactive).

Turning to `Cc1ccc2cc(C)c(N3CCC(C)CC3)nc2c1`, the inhibition (reported as % activation of signal) is 80.8% (active).

As for `Nc1ncnc(Nc2cccc(Cl)c2Cl)n1`, the inhibition (reported as % activation of signal) is 0.57% (inactive).

Consider `NC(=O)CCC(NS(=O)(=O)c1ccc(Cl)cc1)C(=O)NCc1ccccc1Cl` (centres undefined), for which the inhibition (reported as % activation of signal) is 4.11% (inactive).

In the case of `C/C(=N/N1CCN(Cc2cccc3ccccc23)CC1)c1cccnc1`, the inhibition (reported as % activation of signal) is -1.56% (inactive).

For the compound `COc1ccccc1OC(C)C(=O)Nc1ccc(S(=O)(=O)Nc2nccs2)cc1` (centres undefined), the inhibition (reported as % activation of signal) is 0.4% (inactive).

As for `COc1ccc2[nH]c(=O)c(-c3noc(-c4ccc(F)cc4)n3)cc2c1`, the inhibition (reported as % activation of signal) was 95.2% (active).

Consider `O=C(CCN1C(=O)C2C3CCC(C3)C2C1=O)Nc1ccc(Cl)cc1Cl` (centres undefined), for which the inhibition (reported as % activation of signal) is -0.32% (inactive).

On to `COc1cccc(CC2(CO)CCCN(Cc3ccc(OC(F)F)cc3)C2)c1` (centres undefined), for which the inhibition (reported as % activation of signal) is 1.47% (inactive).

Turning to `CC(C(=O)NC1CCS(=O)(=O)C1)N1C(=O)/C(=C/c2ccc(Cl)cc2)SC1=S` (centres undefined), the inhibition (reported as % activation of signal) is -2.43% (inactive).

Consider `CC(=O)c1ccc(Nc2nc(C(N)c3ccccc3Cl)cs2)cc1` (centres undefined), for which the inhibition (reported as % activation of signal) is -17.7% (inactive).

Consider `COc1ccccc1-n1nnnc1S(=O)(=O)Cc1ccc(Cl)cc1`, for which the inhibition (reported as % activation of signal) was 22% (inactive).

Regarding `Nc1nc(NCc2ccccc2)n(-c2ccccc2)n1`, the inhibition (reported as % activation of signal) is -0.22% (inactive).

For the compound `CCN1CCN(Cc2nc3c(c(=O)n(C)c(=O)n3C)n2CC(=O)c2ccccc2)CC1`, the inhibition (reported as % activation of signal) was 75.4% (active).

For `CN1C(=O)c2cccc3c(N)ccc(c23)C1=O`, the inhibition (reported as % activation of signal) is 68.8% (active).

`COc1ccc(C)cc1NC(=O)CCCN1C(=O)NC(C)(C)C1=O`: the inhibition (reported as % activation of signal) was 2.66% (inactive).

Regarding `CCN1C(=O)c2cccc3c(N)ccc1c23`, the inhibition (reported as % activation of signal) is 51.2% (active).

As for `O=C1COc2ccc(NC(=O)N3CCN(c4ccc(F)cc4)CC3)cc2N1`, the inhibition (reported as % activation of signal) is -6.06% (inactive).

As for `CN1CCN(C(=O)C(=O)c2cn(CC(=O)N3CCCC3)c3ccccc23)CC1`, the inhibition (reported as % activation of signal) was 1.12% (inactive).

Regarding `CCN(CC(=O)NCC(=O)Nc1cccc(C)c1C)Cc1ccccc1`, the inhibition (reported as % activation of signal) was 0.32% (inactive).
